Several values for one entry are separate records, joined by “and”; a condition that tells them apart may be missing. Equal entries are not always repeated. Inconclusive results are not listed. Some structures have more than one record in an assay (separate samples or runs), and their calls can disagree. Activity calls are given as the source filed them. Unless noted, calls follow the shape of the dose curve; as a rule, active = well fitted curve in the direction sought with a large enough effect; inconclusive = small, poorly fitted or top-dose-only effect, or another doubt; inactive = no such curve, though single readings can be large; an effect the other way counts as inactive or inconclusive.
Experiments:
[1] = target: Guanine nucleotide-binding protein G(i) subunit alpha-1 (Homo sapiens) (UniProt P63096); assay: qHTS Assay for Inhibitors of RGS12 GoLoco Motif Activity (Green Fluorophore) (AID 879); conditions: Galphai1/FITC-RGS12 GoLoco peptide, fluorescence polarization; series mostly up to 57.1 µM;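 also: negative values mean loss of peptide binding seen as reduced polarization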
Chain of Guanine nucleotide-binding protein G(i) subunit alpha-1 (Homo sapiens) (P63096 whole entry, looked up): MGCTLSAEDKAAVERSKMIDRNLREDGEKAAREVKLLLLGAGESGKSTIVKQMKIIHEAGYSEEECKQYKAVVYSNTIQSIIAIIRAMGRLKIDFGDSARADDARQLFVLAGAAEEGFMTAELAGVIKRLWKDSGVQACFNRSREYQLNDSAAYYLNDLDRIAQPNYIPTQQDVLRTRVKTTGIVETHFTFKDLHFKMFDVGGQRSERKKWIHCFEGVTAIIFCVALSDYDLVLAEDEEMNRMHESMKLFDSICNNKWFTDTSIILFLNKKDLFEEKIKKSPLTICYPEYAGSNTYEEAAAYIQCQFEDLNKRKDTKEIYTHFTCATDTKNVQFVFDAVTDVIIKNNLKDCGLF
Summary of the method: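 Fluorescence polarization assay: 50 nM Gαi1 with 10 nM FITC-labeled RGS12 GoLoco peptide in 10 mM Tris pH 7.5, 150 mM NaCl, 0.1 mM GDP, 0.05% NP40, 10 min at room temperature with compound.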

[2] = target: Cytochrome P450 2C9 (Homo sapiens) (UniProt P11712); assay: qHTS Assay for Inhibitors and Substrates of Cytochrome P450 2C9 (AID 883); conditions: recombinant CYP2C9, luciferin-H luminescence, 60 min; series mostly up to 57.1 µM; also: nearly all actives have a fitted effect of over 60% in size; also: potency is read from the fitted curve at half-maximal effect
Chain of Cytochrome P450 2C9 (Homo sapiens) (P11712 whole entry, looked up): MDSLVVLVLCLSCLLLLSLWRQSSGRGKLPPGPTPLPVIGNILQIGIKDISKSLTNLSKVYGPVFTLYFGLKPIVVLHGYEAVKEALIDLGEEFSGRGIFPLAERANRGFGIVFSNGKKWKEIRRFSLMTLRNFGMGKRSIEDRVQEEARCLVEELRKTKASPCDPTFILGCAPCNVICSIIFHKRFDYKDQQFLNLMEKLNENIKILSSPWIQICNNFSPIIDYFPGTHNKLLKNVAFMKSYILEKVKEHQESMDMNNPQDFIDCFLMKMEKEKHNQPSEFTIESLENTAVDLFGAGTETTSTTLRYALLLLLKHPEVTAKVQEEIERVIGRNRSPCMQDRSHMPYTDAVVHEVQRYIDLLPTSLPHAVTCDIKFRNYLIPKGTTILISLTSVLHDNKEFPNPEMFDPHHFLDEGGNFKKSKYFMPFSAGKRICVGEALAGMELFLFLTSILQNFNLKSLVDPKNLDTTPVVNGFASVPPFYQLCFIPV
Summary of the method: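 Signal: luciferase luminescence reporting luciferin produced by CYP2C9. Conditions: 10nM enzyme, Luciferin-H 100uM at KM, 25mM KPO4, 37C, 60 min NADPH-driven reaction. Reference: 57uM sulphaphenazole as 100% inhibition.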

[3] = target: Cytochrome P450 3A4 (Homo sapiens) (UniProt P08684); assay: qHTS Assay for Activators of Cytochrome P450 3A4 (AID 885); conditions: recombinant CYP3A4, Luciferin-PPXE luminescence, 60 min; series mostly up to 57.1 µM; also: nearly all actives have a fitted effect of over 65% in size
Chain of Cytochrome P450 3A4 (Homo sapiens) (P08684 whole entry, looked up): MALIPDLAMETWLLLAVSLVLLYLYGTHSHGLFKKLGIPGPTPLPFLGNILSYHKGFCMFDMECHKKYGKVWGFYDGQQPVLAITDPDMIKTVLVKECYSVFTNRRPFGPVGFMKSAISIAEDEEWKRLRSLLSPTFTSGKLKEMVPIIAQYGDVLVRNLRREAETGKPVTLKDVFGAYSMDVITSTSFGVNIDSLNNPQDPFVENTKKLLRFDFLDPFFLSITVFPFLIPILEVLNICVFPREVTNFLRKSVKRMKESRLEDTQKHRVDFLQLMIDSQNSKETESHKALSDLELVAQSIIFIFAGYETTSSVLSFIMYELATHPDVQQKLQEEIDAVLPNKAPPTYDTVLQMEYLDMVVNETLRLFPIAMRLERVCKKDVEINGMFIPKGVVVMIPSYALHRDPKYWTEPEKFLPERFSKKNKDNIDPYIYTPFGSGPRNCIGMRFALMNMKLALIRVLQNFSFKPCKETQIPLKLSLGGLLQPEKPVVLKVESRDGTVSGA
Summary of the method: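 Signal was normalized against complete inhibition by 57 uM ketoconazole. The reaction used 20nM CYP3A4 with 25uM Luciferin-PPXE, 10-min compound preincubation and a 60-min NADPH-supported step at RT.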

[4] = target: Cytochrome P450 2D6 (Homo sapiens) (UniProt P10635); assay: qHTS Assay for Inhibitors and Substrates of Cytochrome P450 2D6 (AID 891); conditions: recombinant CYP2D6, luciferin-ME EGE luminescence; series mostly up to 57.1 µM; also: nearly all actives have a fitted effect of over 60% in size; also: potency is read from the fitted curve at half-maximal effect
Chain of Cytochrome P450 2D6 (Homo sapiens) (P10635 whole entry, looked up): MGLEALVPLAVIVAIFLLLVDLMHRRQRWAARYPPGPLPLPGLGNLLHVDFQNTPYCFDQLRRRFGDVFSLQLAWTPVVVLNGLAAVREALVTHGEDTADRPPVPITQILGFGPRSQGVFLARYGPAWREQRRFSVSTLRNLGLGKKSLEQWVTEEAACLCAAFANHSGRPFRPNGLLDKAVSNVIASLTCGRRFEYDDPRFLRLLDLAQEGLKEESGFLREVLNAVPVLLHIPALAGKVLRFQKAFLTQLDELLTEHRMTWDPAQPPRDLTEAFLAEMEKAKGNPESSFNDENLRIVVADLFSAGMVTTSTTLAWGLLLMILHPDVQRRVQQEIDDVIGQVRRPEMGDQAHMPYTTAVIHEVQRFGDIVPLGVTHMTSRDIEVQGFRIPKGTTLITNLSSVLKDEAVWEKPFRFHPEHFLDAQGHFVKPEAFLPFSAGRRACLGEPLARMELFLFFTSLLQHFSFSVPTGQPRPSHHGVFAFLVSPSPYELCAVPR
Summary of the method: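 Human CYP2D6 (5 nM) with 30 uM Luciferin-ME EGE (at Km) in 100 mM KPO4, compound preincubated 10 min, then NADPH regeneration system for 60 min at room temperature. Luciferin read by luminescence; normalized to 1.43 uM quinidine.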

[5] = target: Cytochrome P450 2C19 (Homo sapiens) (UniProt P33261); assay: qHTS Assay for Inhibitors and Substrates of Cytochrome P450 2C19 (AID 899); conditions: recombinant CYP2C19, luciferin-H EGE luminescence; series mostly up to 57.1 µM; also: nearly all actives have a fitted effect of over 60% in size; also: potency is read from the fitted curve at half-maximal effect
Chain of Cytochrome P450 2C19 (Homo sapiens) (P33261 whole entry, looked up): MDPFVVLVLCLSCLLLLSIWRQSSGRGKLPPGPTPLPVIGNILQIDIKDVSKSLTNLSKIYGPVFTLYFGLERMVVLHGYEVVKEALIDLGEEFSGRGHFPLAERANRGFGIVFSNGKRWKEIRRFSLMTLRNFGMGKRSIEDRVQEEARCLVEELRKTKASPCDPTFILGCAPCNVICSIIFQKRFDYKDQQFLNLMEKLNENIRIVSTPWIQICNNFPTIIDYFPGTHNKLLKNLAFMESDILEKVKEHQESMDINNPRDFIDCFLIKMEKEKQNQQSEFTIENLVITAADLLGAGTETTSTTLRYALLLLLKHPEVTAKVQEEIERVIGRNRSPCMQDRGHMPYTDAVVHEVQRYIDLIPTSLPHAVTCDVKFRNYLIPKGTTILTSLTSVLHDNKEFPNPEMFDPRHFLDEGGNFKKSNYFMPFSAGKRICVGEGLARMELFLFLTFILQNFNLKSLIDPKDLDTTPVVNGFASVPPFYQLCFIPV
Summary of the method: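 Signal comes from luciferase acting on luciferin released by CYP2C19-mediated hydroxylation of Luciferin-H EGE, 10uM (KM). Assay mix: 5nM enzyme, 50mM KPO4; 60 min at 37C with NADPH regeneration. Data normalized against 57uM ketoconazole.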

[6] = qHTS Assay for Identification of Small Molecule Agonists for Thrombopoietin (TPO) Signaling Pathway (AID 917); conditions: TPO signaling pathway reporter cells, agonist qHTS, stimulated with TPO at its EC50; series mostly up to 38.5 µM; also: potency is read from the fitted curve at half-maximal effect
Summary of the method: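 We measured Glycoprotein IIb promoter–luciferase output in IL-3-starved Ba/F3 murine cells expressing the human TPO receptor after 24 hrs at 37 C with compounds and 26 pM TPO.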

[7] = target: Muscarinic acetylcholine receptor M1 (Rattus norvegicus) (UniProt P08482); assay: qHTS Assay for Antagonists of Acetylcholine Muscarinic M1 Receptor: Measurement of IP-One Response (AID 944); conditions: CHO-M1 cells, IP-One HTRF, antagonist mode; series mostly up to 46.1 µM; also: nearly all actives have a fitted effect of over 75% in size; also: potency is read from the fitted curve at half-maximal effect
Chain of Muscarinic acetylcholine receptor M1 (Rattus norvegicus) (P08482 whole entry, looked up): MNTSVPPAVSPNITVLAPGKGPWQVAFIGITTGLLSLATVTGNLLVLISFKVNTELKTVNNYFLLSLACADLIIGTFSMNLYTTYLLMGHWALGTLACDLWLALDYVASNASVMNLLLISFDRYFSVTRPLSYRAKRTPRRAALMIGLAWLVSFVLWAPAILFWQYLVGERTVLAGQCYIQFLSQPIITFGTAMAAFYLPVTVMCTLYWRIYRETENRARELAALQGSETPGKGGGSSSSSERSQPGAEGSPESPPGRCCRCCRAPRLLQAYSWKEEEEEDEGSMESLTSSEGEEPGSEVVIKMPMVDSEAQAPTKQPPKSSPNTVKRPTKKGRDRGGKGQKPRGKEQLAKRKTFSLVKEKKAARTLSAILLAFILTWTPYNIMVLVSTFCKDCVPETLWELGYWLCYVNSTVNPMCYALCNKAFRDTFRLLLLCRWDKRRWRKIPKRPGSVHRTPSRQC
Summary of the method: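 CHO cells stably expressing rat M1, pretreated 10 min with compound, then stimulated 30 min with carbachol at EC80 (200 nM) in LiCl-containing buffer pH 7.4; IP1 accumulation read by HTRF competition (665/620 nm).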

[8] = target: Pyruvate kinase (Leishmania mexicana) (UniProt Q27686); assay: qHTS Validation Assay for Inhibitors of Leishmania Mexicana Pyruvate Kinase (AID 945); also: potency is read from the fitted curve at half-maximal effect; conditions: purified L. mexicana pyruvate kinase, enzyme activity, E451W mutant enzyme; series mostly up to 57.5 µM
Chain of Pyruvate kinase (Leishmania mexicana) (Q27686 2-499 E452W): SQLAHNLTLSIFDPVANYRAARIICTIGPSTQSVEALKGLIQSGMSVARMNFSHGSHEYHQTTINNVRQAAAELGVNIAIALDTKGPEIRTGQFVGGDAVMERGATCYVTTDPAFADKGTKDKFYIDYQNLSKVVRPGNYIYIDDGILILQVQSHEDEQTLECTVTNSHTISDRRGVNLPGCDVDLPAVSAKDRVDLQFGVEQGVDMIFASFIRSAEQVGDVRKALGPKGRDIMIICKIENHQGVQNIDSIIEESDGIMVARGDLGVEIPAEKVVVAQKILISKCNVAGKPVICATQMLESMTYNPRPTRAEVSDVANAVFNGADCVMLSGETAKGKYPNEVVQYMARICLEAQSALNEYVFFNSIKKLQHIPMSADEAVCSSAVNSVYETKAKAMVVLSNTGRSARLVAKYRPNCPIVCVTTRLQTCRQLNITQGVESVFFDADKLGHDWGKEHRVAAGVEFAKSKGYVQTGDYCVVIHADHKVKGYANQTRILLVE
Summary of the method: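 LmPYK E451W 0.2 nM; 0.5 mM PEP, 0.1 mM ADP, 7 mM MgCl2, 50 mM KCl, imidazole pH 7.2, 0.01% Tween 20, 0.05% BSA; 1 h RT; PKLight luminescence; DMSO-normalized.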

[9] = target: Cytochrome P450 3A4 (Homo sapiens) (UniProt P08684); assay: qHTS Assay for Inhibitors and Substrates of Cytochrome P450 3A4 (AID 884); conditions: recombinant CYP3A4, Luciferin-PPXE luminescence; series mostly up to 57.1 µM; also: nearly all actives have a fitted effect of over 50% in size; also: potency is read from the fitted curve at half-maximal effect
Summary of the method: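 20 nM human CYP3A4 with 25 uM Luciferin-PPXE (at KM) in 200 mM KPO4, preincubated 10 min with compound; NADPH regeneration started a 60 min RT reaction. Luciferin detected by luminescence, normalized to 57 uM ketoconazole as full inhibition.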

[10] = Cellular Toxicity (caspase-3) NIH 3T3 (AID 666); conditions: NIH 3T3 caspase-3 activation, apoptosis/toxicity; series mostly up to 92.2 µM;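 also: caspase signal read after 16 h compound exposure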; also: potency is read from the fitted curve at half-maximal effect
Summary of the method: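 Mouse NIH 3T3 fibroblasts (1000/well) treated 16 h at 37 C; caspase-3/7 activity measured by Caspase-Glo 3/7 luminescence after 20 min. Normalized to DMSO and 100 uM tamoxifen; AC50 from Hill fits.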

[11] = Cellular Toxicity (caspase-3) Renal Proximal Tubule (AID 667); conditions: renal proximal tubule cells, primary cells freshly taken from rat; Potency: caspase-3 activation; series mostly up to 91.7 µM;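 also: cells exposed to compound for 16 hours at 37 °C before detection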; also: potency is read from the fitted curve at half-maximal effect
Summary of the method: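 In qHTS format, rat primary proximal tubule cells seeded at 1000 per well are exposed to compounds for 16 hours at 37 °C. An increase in Caspase-Glo 3/7 luminescence indicates caspase activation.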

[12] = Confirmation and Secondary Assay for Modulators of Hemoglobin Beta Chain Splicing at IVS2 654 locus (AID 910); conditions: HeLa EGFP-654 splicing reporter, GFP fluorescence, 48 h; series mostly up to 46.1 µM;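 also: HeLa cells stably carrying EGFP split by mutant beta-globin IVS2-654 intron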
Summary of the method: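 HeLa cells stably expressing EGFP interrupted by β-globin IVS2-654 intron, seeded overnight in Opti-MEM/2% FCS, then treated 2 days at 37 °C. Restored splicing read as total peak GFP intensity per well by laser scanning cytometry (488 nm excitation, 500–520 nm emission); 500 nM antisense PNA as control.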

[13] = Cell Viability - LYMP2-001 (AID 921); conditions: LYMP2-001 lymphoblastoid cell viability; series mostly up to 92.2 µM; also: nearly all actives have a fitted effect of over 70% in size; also: potency is read from the fitted curve at half-maximal effect
Summary of the method: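 qHTS, 1536-well; lymphoblastoid cells, 24 hr compound, 37 C; ATP by CellTiter-Glo, 30 min RT; luminescence; Hill-fit AC50.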

[14] = Confirmation and Secondary Assay for Modulators of Hemoglobin Beta Chain Splicing at IVS2 705 locus (AID 930); conditions: HeLa EGFP-705 splicing reporter, GFP fluorescence, 48 h; series mostly up to 46.1 µM;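 also: HeLa cells stably expressing the EGFP-705 splicing reporter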
Summary of the method: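 HeLa cells stably carrying EGFP interrupted by mutant beta-globin IVS2-705 intron (CMV-driven) were seeded at 500 cells/well, treated next day with compound for 2 days at 37C; corrected splicing restores EGFP, read as total peak GFP intensity per well.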

[15] = MultiTox-Fluor Cytotoxicity Assay - LYMP1-001 - Dead Cells (AID 946); conditions: LYMP1-001 lymphoblastoid cells, dead-cell protease fluorescence; series mostly up to 92.2 µM; also: potency is read from the fitted curve at half-maximal effect
Summary of the method: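 Cytotoxicity as increased dead-cell protease fluorescence (bis-AAF-R110, 485/520 nm), read 60 min after MultiTox-Fluor reagent. Human lymphoblastoid line exposed 16 h; Hill-fitted AC50, with DMSO as 0% and 15 uM tetraoctylammonium bromide as 100%.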

[16] = qHTS Assay for Identification of Small Molecule Antagonists for NFkB Signaling Pathway (AID 895; active = well fitted inhibition curve with a large enough effect in the signal ratio, with a control signal flat, not every such curve was filed as active; the % refers to the signal ratio); conditions: NFkB beta-lactamase reporter cells, FRET ratio 460/530, stimulated with 10 pM TNF alpha; series mostly up to 38.3 µM
Summary of the method: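 ME-180 NFkB-bla cells (beta-lactamase under NFkB response element), plated overnight, treated with compound then 10 pM TNF alpha (about EC50) for 5 hrs at 37 C. LiveBLAzer FRET read at 460/530 nm emission, 405 nm excitation.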

[17] = target: Muscarinic acetylcholine receptor M1 (Rattus norvegicus) (UniProt P08482); assay: qHTS Assay for Antagonists of Acetylcholine Muscarinic M1 Receptor: Kinetic Measurement of Intracellular Calcium Response (AID 943); conditions: M1-expressing cells, kinetic intracellular calcium fluorescence; series mostly up to 35.3 µM; also: nearly all actives have a fitted effect of over 75% in size
Summary of the method: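 CHO cells expressing rat M1 receptor, Fluo-4 loaded, preincubated 10 min with compound, then stimulated with EC80 carbachol (100 nM final). Kinetic calcium fluorescence over 4 min; response taken as peak over basal signal.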

[18] = qHTS Assay for Identification of Small Molecule Antagonists for Thrombopoietin (TPO) Signaling Pathway (AID 918); conditions: TPO-dependent cell signaling reporter, antagonist mode; also: potency is read from the fitted curve at half-maximal effect; nearly all actives have a fitted effect of over 60% in size
Summary of the method: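 Murine Ba/F3 cells expressing human TPO receptor and a Glycoprotein IIb promoter-luciferase reporter, IL-3-starved overnight, treated with compound plus TPO at EC50 (26 pM final). After 24 h at 37 C, luminescence read to detect inhibitors.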

Measured: Potency

Cc1ccc(O)c(N=Nc2ccccc2)n1
active: [6] 0.0794 µM | [8] 6.31 µM
12.6 µM (active) and inactive: [2]
3.98 µM (active) and inactive: [4] | [5]
inactive: [1] | [3] | [7]

COC(=O)c1c(C)[nH]c(C)c1C(=O)c1ccccc1Cc1ccccc1
inactive: [1] | [3] | [6] | [7] | [8]
active: [2] 2.51 µM | [9] 0.501 µM | [5] 0.1 µM

COc1cc(CNC(=O)CCCC/C=C/C(C)C)ccc1O
active: [9] 2.51 µM
inactive: [10] | [11] | [3] | [12] | [13] | [14] | [15]

O=C(O)c1cc(=O)c2c(Cl)cc(Cl)cc2[nH]1
inactive: [1] | [2] | [9] | [4] | [16] | [5] | [12] | [6] | [14] | [8]

Nc1ccc(O)c(C(=O)O)c1
inactive: [10] | [11] | [3] | [13] | [15]
active: [5] 5.01 µM

N=C1N=C(N)c2cc3ccccc3cc21
active: [13] 39.8 µM | [15] 39.8 µM
inactive: [11] | [9]

O=C(Nc1ccccc1)c1cc([N+](=O)[O-])ccc1Cl
inactive and 6.31 µM (active): [2]
inactive: [1] | [3] | [4] | [7]
inactive and 794 nM (active): [5]
active: [6] 1.58 µM

CN1CCC[C@H]1c1cccnc1
inactive: [10] | [11] | [13] | [15]

CC1(C)S[C@@H]2[C@H](NC(=O)[C@H](N)c3ccccc3)C(=O)N2[C@H]1C(=O)O
inactive: [10] | [11] | [13] | [15]

Nc1nc2ccc([N+](=O)[O-])cc2s1
inactive: [10] | [11] | [13] | [15]

Cn1cc(C2=C(c3ccc(Cl)cc3Cl)C(=O)NC2=O)c2ccccc21
active: [2] 10 µM | [9] 2 µM
inactive: [1] | [3] | [17] | [7]

NCCO
inactive: [10] | [11] | [9] | [13] | [15]

O=C(O)/C=C\C(=O)O
inactive: [10] | [11] | [9] | [13] | [15]

N.N.O=C(O)C1(C(=O)O)CCC1.[Pt]
active: [2] 3.98 µM | [5] 3.98 µM
inactive: [1] | [9] | [3] | [12] | [6] | [14] | [17] | [7] | [8]

Oc1ccccc1O
inactive: [11] | [1] | [2] | [4] | [5] | [8] | [15]

c1cnc2c(c1)ccc1cccnc12
inactive: [10] | [11] | [1] | [2] | [9] | [4] | [5] | [17] | [7]

O=c1[nH]c2cc([N+](=O)[O-])c([N+](=O)[O-])cc2[nH]c1=O
inactive: [1] | [2] | [3] | [4] | [5] | [6] | [17] | [7]

CC(C)NCC(O)COc1cccc2ccccc12 (stereo not given)
inactive: [10] | [11] | [9] | [12] | [13] | [14] | [15]

CN(C)c1ccc(C(=C2C=CC(=[N+](C)C)C=C2)c2ccccc2)cc1
active: [10] 1 µM | [11] 0.794 µM | [13] 0.199 µM | [15] 0.501 µM

Nc1ccc(O)c([N+](=O)[O-])c1
inactive: [10] | [11] | [9] | [13] | [15]

c1ccc2sc(SSc3nc4ccccc4s3)nc2c1
inactive: [10] | [11] | [9] | [13] | [15]

O=C(O)c1cc(O)c(O)c(O)c1
inactive: [10] | [11] | [9] | [12] | [13] | [14] | [15]

CN(C)CCC(c1ccc(Cl)cc1)c1ccccn1 (stereo not given)
inactive: [10] | [11] | [9] | [13] | [15]

Nc1ccc([N+](=O)[O-])cc1O
inactive: [10] | [11] | [9] | [13] | [15]

O=c1cc(-c2ccccc2)oc2ccccc12
inactive: [10] | [11] | [13] | [15]

CCCCCCCCCCCCCCCCCC(=O)O
inactive: [10] | [11] | [9] | [13] | [15]

O=C1C(SCCO)=C(SCCO)C(=O)c2ccccc21
inactive: [1] | [3] | [17] | [8]
active: [2] 12.6 µM and 5.01 µM | [4] 7.94 µM | [5] 501 nM and 79.4 nM | [18] 1.26 µM | [7] 10 µM
